From the supplement of paper PMC7380943
Where a name gives a salt, the structure may show the parent alone.

test system: CLZ3 (HCA2 human fibroblast dual HR-NHEJ reporter); assay: NHEJ repair efficiency (GFP+ cells) relative to control (log10 fold); higher = more non-homologous end joining; settings: 5 µM; doxycycline 0.5 ug/mL
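Further: compound given one day ahead of doxycycline, which switches on I-SceI endonuclease to cut the chromosomally integrated reporter and create DSBs.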

Question: How did the “NHEJ repair efficiency (log10)” value turn out when `OC[C@H]1OC(O)[C@@H](O)[C@@H](O)[C@@H]1O` (stereo partly specified) [Mannose] was run?
Answer: 0.0722

Question: With `c1cc2c(c3c1CC1c4cc5c(cc4CCN1C3)OCO5)OCO2` (stereo unspecified) [Tetrahydrocoptisine] as the compound, how does the “NHEJ repair efficiency (log10)” value read?
Answer: -0.0636

Question: For `C[C@H]1O[C@@H](O[C@H]2CC[C@@]3(C)[C@@H](CC[C@]4(C)[C@@H]3C=C[C@]35OC[C@@]6(CCC(C)(C)C[C@H]63)[C@@H](O)C[C@]54C)[C@]2(C)CO)[C@H](O)[C@@H](O[C@@H]2O[C@H](CO)[C@@H](O)[C@H](O)[C@H]2O)[C@H]1O` [Saikosaponin a], which “NHEJ repair efficiency (log10)” value is on record?
Answer: -0.305

Question: `COc1ccc(C2OCC3C(c4cc(OC)c(OC)c(OC)c4)OCC23)cc1OC` (stereo unspecified) [Magnolin] was tested. Which “NHEJ repair efficiency (log10)” value did it give?
Answer: -0.0599

Question: Which “NHEJ repair efficiency (log10)” value does the source give for `CC1(C)CC[C@]2(C(=O)O)CC[C@]3(C)C(=CC[C@@H]4[C@@]5(C)CC[C@H](O)[C@@](C)(CO)[C@@H]5CC[C@]43C)[C@@H]2C1` [Hederagenin] here?
Answer: -0.021

Question: Which “NHEJ repair efficiency (log10)” value does the source give for `O=C(O)c1cc(O)c2c(c1)[C@H]([C@H]1c3cc(C(=O)O)cc(O)c3C(=O)c3c(O[C@@H]4O[C@H](CO)[C@@H](O)[C@H](O)[C@H]4O)cccc31)c1cccc(O[C@@H]3O[C@H](CO)[C@@H](O)[C@H](O)[C@H]3O)c1C2=O` [Sennoside A] here?
Answer: 0.0438

Question: How did the “NHEJ repair efficiency (log10)” value turn out when `COc1ccc2c(OC)c3ccoc3nc2c1OC` [Skimmianine] was run?
Answer: -0.0606

Question: `C[C@H](CCC(=O)O)[C@H]1CC[C@H]2[C@@H]3CC[C@@H]4C[C@H](O)CC[C@]4(C)[C@H]3C[C@H](O)[C@]12C` [Deoxycholic acid] was tested. Which “NHEJ repair efficiency (log10)” value did it give?
Answer: -0.0363

Question: With `CC(C)=CCC[C@](C)(O[C@@H]1O[C@H](CO[C@@H]2O[C@H](CO)[C@@H](O)[C@H](O)[C@H]2O)[C@@H](O)[C@H](O)[C@H]1O)[C@H]1CC[C@]2(C)[C@@H]1[C@H](O)C[C@@H]1[C@@]3(C)CC[C@H](O[C@@H]4O[C@H](CO)[C@@H](O)[C@H](O)[C@H]4O[C@@H]4O[C@H](CO)[C@@H](O)[C@H](O)[C@H]4O)C(C)(C)[C@@H]3CC[C@]12C` [Ginsenoside Rb1] as the compound, how does the “NHEJ repair efficiency (log10)” value read?
Answer: 0.0709

Question: With `Cc1ccc(C(C)C)cc1` [p-Cymene] as the compound, how does the “NHEJ repair efficiency (log10)” value read?
Answer: 0.065

Question: Which “NHEJ repair efficiency (log10)” value does the source give for `Nc1ncnc2c1ncn2[C@@H]1O[C@H](CO)[C@@H](O)[C@H]1O` [Adenosine] here?
Answer: -0.0785

Question: Which “NHEJ repair efficiency (log10)” value does the source give for `COc1cc2c(cc1OC)-c1cc3ccc(OC)c(OC)c3c[n+]1CC2` [Palmatine hydrochloride] here?
Answer: 0.0374

Question: Which “NHEJ repair efficiency (log10)” value does the source give for `C[C@@H]1CC[C@]2(C(=O)O[C@@H]3O[C@H](CO)[C@@H](O)[C@H](O)[C@H]3O)CC[C@]3(C)C(=CC[C@@H]4[C@@]5(C)CC[C@H](O)[C@@](C)(CO)[C@@H]5CC[C@]43C)[C@@H]2[C@]1(C)O` [Pedunculoside] here?
Answer: 0.0473

Question: Which “NHEJ repair efficiency (log10)” value does the source give for `COc1ccc(-c2oc3cc(O)cc(O)c3c(=O)c2O)cc1` [Kaempferide] here?
Answer: -0.0948

Question: `C[C@@H]1CC[C@@]2(NC1)O[C@H]1C[C@H]3[C@@H]4CC=C5C[C@@H](O[C@@H]6O[C@H](CO)[C@H](O)[C@H](O[C@@H]7O[C@H](CO)[C@@H](O)[C@H](O)[C@H]7O)[C@H]6O[C@@H]6O[C@@H](C)[C@H](O)[C@@H](O)[C@H]6O)CC[C@]5(C)[C@H]4CC[C@]3(C)[C@H]1[C@@H]2C` [Solasonine] was tested. Which “NHEJ repair efficiency (log10)” value did it give?
Answer: -0.000957

Question: For `CC[C@H](C)[C@@H]1NC(=O)[C@@H]2CCCN2C(=O)[C@@H]2CCCN2C(=O)[C@@H]2CCCN2C(=O)[C@H](CC(C)C)NC(=O)CNC(=O)CNC(=O)[C@H](Cc2ccccc2)NC1=O` [Heterophyllin B], which “NHEJ repair efficiency (log10)” value is on record?
Answer: 0.0424

Question: With `C=C1C[C@@]23CC[C@H]4[C@@](C)(CCC[C@@]4(C)C(=O)O[C@@H]4O[C@H](CO)[C@@H](O)[C@H](O)[C@H]4O)[C@@H]2CC[C@]1(O[C@@H]1O[C@H](CO)[C@@H](O)[C@H](O)[C@H]1O[C@@H]1O[C@H](CO)[C@@H](O)[C@H](O)[C@H]1O)C3` [Stevioside] as the compound, how does the “NHEJ repair efficiency (log10)” value read?
Answer: 0.149

Question: `O=c1c(-c2ccc(O)cc2)coc2c([C@@H]3O[C@H](CO)[C@@H](O)[C@H](O)[C@H]3O)c(O)ccc12` [Puerarin] was tested. Which “NHEJ repair efficiency (log10)” value did it give?
Answer: 0.0163

Question: With `CC(C)[C@@H](C)/C=C/[C@@H](C)[C@H]1CC[C@H]2C3=CC=C4C[C@@H](O)CC[C@]4(C)[C@H]3CC[C@]12C` [Ergosterol] as the compound, how does the “NHEJ repair efficiency (log10)” value read?
Answer: 0.00511

Question: How did the “NHEJ repair efficiency (log10)” value turn out when `OC[C@H]1OC(O)[C@H](O)[C@@H](O)[C@H]1O` (stereo partly drawn) [D-Galactose] was run?
Answer: 0.00385

Question: For `C/C=C(/C)C(=O)O[C@H]1c2cc(OC)c(OC)c(OC)c2-c2c(cc3c(c2OC)OCO3)C[C@H](C)[C@]1(C)O` [Wuweizi Ester B], which “NHEJ repair efficiency (log10)” value is on record?
Answer: -0.108
